# Source: PubChem
# This is one part of a sample in which hits are shown more often than they occur.
# DT40 TDP1 no CPT: qHTS for Inhibitors of human tyrosyl-DNA phosphodiesterase 1 (TDP1): qHTS in cells in absence of CPT | DT40 Tdp1-/- hTDP1 cells, no CPT, ATP luminescence, 48 h | Potency, µM (highest dose often 46.2 µM), for inactives: at the top dose activity change, negative = growth inhibition, hits mostly inhibitors | actives 15% (n = 420,000) | AID 686978, 2013; note: potency is the fitted concentration of half-maximal effect; nearly all actives have a fitted effect of over 55% in size
#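 Stably hTDP1-transfected Tdp1-null chicken DT40 cells were treated with library compounds minus camptothecin and grown for at least 48 hr at 37 °C, after which cellular ATP was quantified by luminescence.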
# IL-1B inflam inh: inflammasome signaling inhibition, IL-1 beta readout | THP-1 LPS/ATP IL-1B secretion, AlphaLISA, 16 h; active compounds read low | activity change, % at 57.5 µM | actives 4.7% (n = 360,000) | AID 743279; in the data active = activity change below about -50%; inconclusive = mostly about -30% to -49%
#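 Secreted IL-1B measured by AlphaLISA bead assay after 16 h compound exposure of THP-1 cells; compounds (final up to 57.5 uM) added 1 h before LPS (250 ng/mL) and ATP (1.25 mM) stimulation; lower signal means less secretion.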
# HT1080 IDH1KD tx: kills HT-1080 cells with IDH1 knockdown | HT-1080 IDH1 knockdown viability, ATP luminescence, 48 h | Potency, µM (series often up to 46.1 µM), inactives show top-dose activity, negative = toxicity, most hits filed as cytotoxic | actives 2% (n = 360,000) | AID 686971;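 note: potency is the fitted concentration of half-maximal effect; 0% = DMSO wells and -100% = cell-free medium wells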
#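 Using the IDH1-knockdown HT-1080 line run in the same batch and compound series as the NT line, viability after 48 h at 37 °C was determined by CellTiter-Glo luminescence and expressed as % activity.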
# HT1080NT lethal: kills 2HG-producing HT-1080-NT fibrosarcoma cells; actives 1.6% (n = 360,000); AID 686970; Potency, µM (titrated, usually from 46.1 µM), for inactives: top-dose activity, negative = less viability, most hits filed as cytotoxic; HT-1080-NT fibrosarcoma viability, CellTiter-Glo ATP luminescence, 48 h;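 note: NT is the 2HG producing partner of a matched IDH1 knockdown line; potency is the fitted concentration of half-maximal effect; 0% = DMSO-treated cells and -100% = media-only wells without cells; nearly all actives have a fitted effect of over 55% in size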
#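 750 cells/well, RPMI + 5% FBS; 2 h settle, compound pin-transfer, 48 h at 37 degrees C. CellTiter-Glo 10 min RT, luminescence. Normalized to DMSO and media-only wells.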
# 12-LOX inh: ALOX12 (human) lipoxygenase inhibition; Potency, µM (doses to about 108 µM), without a hit: at the highest dose activity change, negative = inhibition, most hits filed as inhibitors; purified 12hLO, xylenol orange hydroperoxide absorbance; P18054; actives 1.1% (n = 580,000); note: potency is the fitted concentration of half-maximal effect
# Target sequence (P18054 whole entry, looked up): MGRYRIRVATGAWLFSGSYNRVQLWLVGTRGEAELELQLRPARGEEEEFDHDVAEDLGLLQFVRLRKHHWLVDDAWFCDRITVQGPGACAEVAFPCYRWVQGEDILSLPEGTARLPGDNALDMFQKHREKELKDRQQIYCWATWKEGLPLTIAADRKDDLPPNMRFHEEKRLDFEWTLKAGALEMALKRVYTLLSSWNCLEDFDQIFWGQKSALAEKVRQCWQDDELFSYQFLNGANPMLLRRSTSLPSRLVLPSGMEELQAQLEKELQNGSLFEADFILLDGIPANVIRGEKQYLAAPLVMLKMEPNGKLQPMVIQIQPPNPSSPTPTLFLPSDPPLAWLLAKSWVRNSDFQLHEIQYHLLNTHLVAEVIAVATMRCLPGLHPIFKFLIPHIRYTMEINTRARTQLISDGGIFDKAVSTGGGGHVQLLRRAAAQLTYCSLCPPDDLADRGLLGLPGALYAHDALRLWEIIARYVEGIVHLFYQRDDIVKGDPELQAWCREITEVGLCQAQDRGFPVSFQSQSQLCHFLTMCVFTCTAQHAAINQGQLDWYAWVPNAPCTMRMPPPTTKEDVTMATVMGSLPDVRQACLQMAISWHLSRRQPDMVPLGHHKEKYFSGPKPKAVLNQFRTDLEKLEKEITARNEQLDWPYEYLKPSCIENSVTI
#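 Hydroperoxide product was detected by ferrous iron/xylenol orange as the 573 to 405 nm absorbance ratio. Arachidonic acid at 40 uM (final) was turned over for 30 min at room temperature by 150 nM human 12hLO, pH 7.0 Hepes buffer, after 15 min compound preincubation.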
# DT40 TDP1 CPT: growth inhibition of DT40 Tdp1-/-;hTDP1 cells with camptothecin (screen for TDP1 inhibitors); chicken DT40 Tdp1-/-;hTDP1 cells + 20 nM CPT, ATP luminescence, 48 h; Potency, µM (titrated, usually from 46.2 µM), inactives show top-dose activity change, negative = growth inhibition, usual class: inhibitors; actives 12% (n = 420,000); note: potency is the fitted concentration of half-maximal effect; nearly all actives have a fitted effect of over 55% in size
#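 Chicken DT40 Tdp1-/- cells complemented with human TDP1, 400 cells/well, exposed to compounds plus 20 nM camptothecin for at least 48 h at 37 C; viability read as ATP content by CellTiter-Glo luminescence.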
# * = called active by the depositor; ? = inconclusive; . = no result given. Unless noted, calls come from the whole dose curve; as a rule, active = well fitted curve in the direction sought with a large enough effect; inconclusive = small, poorly fitted or top-dose-only effect, or another doubt; inactive = no such curve, though single readings can be large; an effect the other way counts as inactive or inconclusive. Unless noted, % is set by controls: 0 for no effect and ±100 for the full control effect.
SMILES,DT40 TDP1 no CPT,IL-1B inflam inh,HT1080 IDH1KD tx,HT1080NT lethal,12-LOX inh,DT40 TDP1 CPT
O=C(c1cccc(OC(F)(F)F)c1)N1CCC(c2n[nH]c(=O)n2-c2ccccc2)CC1,.,.,.,.,0.1%,.
CCOCCCNC(=O)c1ccc(-n2c(-c3ccccc3)cc3c2CCCC3)cc1,8.2µM*,.,.,.,-2.0%,9.2µM*
CN1C(C(=O)NCCc2cccs2)CC2Cn3c(nc4cc5ccccc5cc43)C21 (stereo not drawn),?,15.8,-0.9%,0.4%,-5.9%,-23.2%
CCc1ccc(NC(=O)C2CC3CCCC(C2)C3=O)cc1 (stereo not drawn),.,.,.,.,-3.5%,.
CCN1CCN(c2nc3ccccc3nc2C(C#N)C(=O)OCc2ccccc2)CC1 (stereo not drawn),?,-10.0,-18.6%,-16.0%,?,23.1µM*
CC(C)CNC(=O)c1cc([N+](=O)[O-])ccc1N1CCOCC1,-14.7%,0.0,-10.0%,-0.1%,-20.7%,0.2%
COc1ccc(-c2ccc(=O)n(CCNC(=O)Cc3ccc(Cl)cc3)n2)cc1,.,.,.,.,31.9%,.
COc1ccc(CCNC(=O)C(=O)NCC(c2ccco2)S(=O)(=O)c2cccs2)cc1 (stereo not drawn),13µM*,.,.,.,-18.7%,13µM*
CCn1c(C(=O)N2CCCC(C(=O)N3CCN(c4cc(C)ccc4C)CC3)C2)cc2sccc21 (stereo not drawn),13µM*,.,.,.,-15.8%,?
N#Cc1ccccc1/C=N/Nc1nc(-c2ccccc2)c2cc(Cl)ccc2n1,?,-15.3,12.6%,11.9%,?,?
Cc1ccc(C)c(OCCCNCc2ccccc2)c1,?,-15.7,-0.7%,0.6%,?,?
CCNC(=S)NNC(=O)c1cc(-c2ccc(OC)cc2)nc2ccccc12,4.11µM*,-3.8,18.4µM*,10.3µM*,?,3.66µM*
Cc1c(C(=O)Nc2ccc(-n3c(C)nc4ccccc4c3=O)cc2)cccc1[N+](=O)[O-],7.31µM*,.,.,.,-11.1%,13µM*
Cc1ncsc1C(=O)NCCc1cccs1,.,.,.,.,12.9%,.
CC(C)(C)CC(C)(C)NCC(O)COc1ccc2c(c1)CCC2 (stereo not drawn),23.1µM*,-75.1*,?,20.6µM*,-10.8%,?
Brc1ccccc1OCCOc1cccc2cccnc12,-5.9%,-13.8,-27.0%,-16.0%,4.0%,-1.1%
CC1CCCC(N2CCN(Cc3ccc(Cl)cc3)CC2)C1 (stereo not drawn),.,.,.,.,0.794µM*,.
O=C(c1cnccn1)N1CC(=O)N2[C@H](C1)[C@@H](c1ccc(Br)cc1)[C@@H]2CO,.,.,.,.,5.62µM*,.
O=S1(=O)CC(N2CCC(Cc3ccccc3)CC2)CN1Cc1ccc(F)cc1 (stereo not drawn),13µM*,-1.7,?,-20.9%,?,25.9µM*
Cc1ccc(CCNC(=O)c2cnc3c(-c4ccc(F)cc4)c(C)nn3c2C)cc1,-1.9%,.,.,.,-16.5%,-5.6%
O=C1CN(C(=O)COC(=O)CCS(=O)(=O)c2ccccc2Cl)c2ccccc2N1,?,-25.0,1.2%,-15.8%,-2.0%,18.4µM*
Cn1c(=O)c2c(nc(NCCc3ccccc3)n2Cc2ccc(Br)cc2)n(C)c1=O,.,.,.,.,-0.4%,.
